Experimental findings from PubChem BioAssay are described below.

Calls of active or inactive are those of the source. Unless noted, the rule behind the calls is not given here.
Note: test concentration not given here.

Sequence of Dihydroorotate dehydrogenase (quinone), mitochondrial (Plasmodium falciparum (isolate 3D7)) (Q08210 whole entry, looked up): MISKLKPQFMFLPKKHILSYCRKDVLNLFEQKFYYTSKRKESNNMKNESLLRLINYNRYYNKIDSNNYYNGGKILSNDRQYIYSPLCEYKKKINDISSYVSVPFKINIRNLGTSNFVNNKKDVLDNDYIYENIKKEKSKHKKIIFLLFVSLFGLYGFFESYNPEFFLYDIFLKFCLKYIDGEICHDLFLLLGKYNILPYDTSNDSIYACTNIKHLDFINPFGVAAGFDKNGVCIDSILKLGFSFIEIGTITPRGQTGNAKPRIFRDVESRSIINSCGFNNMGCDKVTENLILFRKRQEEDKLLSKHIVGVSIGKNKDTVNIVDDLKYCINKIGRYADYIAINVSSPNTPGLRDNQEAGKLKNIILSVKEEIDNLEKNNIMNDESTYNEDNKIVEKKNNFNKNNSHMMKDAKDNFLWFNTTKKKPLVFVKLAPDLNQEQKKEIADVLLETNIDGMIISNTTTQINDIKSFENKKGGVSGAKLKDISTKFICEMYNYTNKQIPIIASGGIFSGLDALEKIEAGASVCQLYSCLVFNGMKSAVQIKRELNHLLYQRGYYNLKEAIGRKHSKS

One assay concerns the target Dihydroorotate dehydrogenase (quinone), mitochondrial (Plasmodium falciparum (isolate 3D7)) (UniProt Q08210). Description: inhibition of P. falciparum DHODH – biochemical, C-terminal His tag, absorbance 600 nm, primary screen (AID 1175).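 Note: recombinant parasite enzyme with a five histidine tag at its C terminus.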 As to conditions: PfDHODH enzyme, DCIP absorbance 600 nm; higher = more signal, called active from +8 up or from −8 down.
For `CC(C)c1nc2cc(Br)ccc2c(=O)o1`, the composite z-score was 0.374 (inactive).
`CCOC(=O)C1=CCC(c2cc3ccccc3[nH]2)N(CCN2CC(C(=O)OCC)=CCC2c2cc3ccccc3[nH]2)C1` (centres undefined): the composite z-score was 0.268 (inactive).
Take `O=C(NC1CC1)[C@@H]1c2ccccc2C(=O)N(CC23CC4CC(CC(C4)C2)C3)[C@H]1c1ccc(CO)cc1`: the composite z-score was -0.329 (inactive).
The same measure, in the same setting: in the case of `N#Cc1ccc(NN2C(C(O)C3CC=CCC3)C=CC3C(=O)N(c4ccccc4)C(=O)C32)cc1` (centres undefined) it was 0.0758 (inactive); in that of `O=C(NCC(O)CO)C1N=C(c2ccc(OCCCO)cc2)N(c2ccccc2)O1` (centres undefined), -0.568 (inactive).
Take `CCCC[C@H]1OB(O)C[C@H]2C1=C(COc1ccccc1)C[C@H]1C(=O)C=CC(=O)[C@H]12`: the composite z-score is -0.973 (inactive).
As to `COCCn1c(C(=O)N(C)C)cc2c1C[C@H]1CN(C(=O)c3ccccc3)[C@@](Cc3ccc(OC)cc3)(C(=O)OC)[C@@H]21`, the composite z-score is -0.271 (inactive).

Test system in the next assay: not listed separately
Description: inhibition of PAO1 biofilm formation – strain PAO1, LB-PBS medium, absorbance 600 nm, primary screen (AID 1176). The note with it: P. aeruginosa PAO1 growth/biofilm, A600, 12 h; higher = more signal.
Consider `CC(C)(C)N1CC=CC23O[C@@H]4/C=C\CCCOC(=O)C4[C@H]2C(=O)N(CCCCCO)[C@@H]3C1=O` (some centres undefined), for which the z-score is 0.481 (inactive).
Still for that read-out and setting: for `COCCCNC(=O)[C@@]1(CCS(=O)(=O)c2ccccc2)COC(c2ccc(OCCCO)cc2)=N1` the value was 0.19 (inactive); for `O=C1NC(=O)C2C1C=CC(C(O)c1ccc(B(O)O)cc1)N2Nc1ccc(Cl)cc1Cl` (centres undefined), 1.29 (inactive); for `CCOc1cc(C(O)C2C=CC3C(=O)N(c4ccccc4)C(=O)C3N2Nc2ccccc2F)ccc1O` (centres undefined), 0.931 (inactive).
With `O=C1OCCC=C[C@H]2OC34C=CCN(c5ccc6ccccc6c5)C(=O)[C@H]3N(CCO)C(=O)[C@@H]4C12` (some centres undefined), the z-score is 0.345 (inactive).
As for `CN(C)CCCNC(=O)[C@@]1(Cc2ccccc2I)c2ccccc2C(=O)N(C2CCCCC2)[C@H]1c1ccc(CO)cc1`, the z-score is 0.36 (inactive).
On the same count and under the same terms, for `COc1ccc(C#Cc2ccc3c(c2)[C@]2(C(=O)N3)[C@H](C(=O)O)[C@H]3C(=O)O[C@H](c4ccccc4)[C@H](c4ccccc4)N3[C@@H]2c2ccccc2OCCO)cc1` the value was 3.23 (inactive).
The same measure, in the same setting: in the case of `COCCOC(=O)N1C(=O)[C@@]2(c3cc(C#CC4(O)CCCCCC4)ccc31)[C@H](c1ccc(O)cc1)N1[C@H](c3ccccc3)[C@H](c3ccccc3)OC(=O)[C@H]1[C@@H]2C(=O)N1CCCCCCC1` it was 1.19 (inactive); in that of `[N-]=[N+]=Nc1ccccc1[C@@H]1OC(c2ccc(OCCCO)cc2)=N[C@]1(Cc1ccccc1)C(=O)NCCN1CCOCC1`, -0.441 (inactive).
Regarding `CCCCC(O)C1C=CC2C(=O)N(c3ccccc3)C(=O)C2N1Nc1ccccc1` (centres undefined), the z-score is -0.0625 (inactive).
Same read-out and setting: in the case of `CC=CC(O)C1C=CC2C(=O)NC(=O)C2N1Nc1ccc(Cl)cc1Cl` (centres undefined) it was 0.723 (inactive).
As to `COC(=O)[C@H](Cc1ccccc1)N1CC2=CCCC=C[C@@H]2[C@H]1[C@H](O)Cc1ccccc1`, the z-score is -0.565 (inactive).
Still for that read-out and setting: for `Cc1ccc(S[C@]2(C(=O)NC(C)C)CC(=O)N(C3CCCCC3)[C@@H]2c2ccc(CO)cc2I)cc1` the value was 0.462 (inactive).
Still for that read-out and setting: in the case of `CCCNC(=O)[C@@]1(c2ccc([N+](=O)[O-])cc2)CC(=O)N(C(C)C)[C@@H]1c1ccc(CO)cc1` it was 0.373 (inactive); in that of `COC(=O)[C@@]1(Cc2ccc(OC)cc2)[C@H]2c3cc(C(=O)N(C)C)[nH]c3C[C@H]2CN1C(=O)c1ccccc1`, -0.471 (inactive); in that of `O=C1N(CCS(=O)(=O)c2ccccc2)c2ccccc2C[C@]12N=C(c1ccc(OCCCO)cc1)O[C@@H]2c1ccccc1`, 0.575 (inactive).
Regarding `CC1=C([C@H](O)CCc2ccccc2)[C@H](CO)n2c(=O)n(-c3ccccc3)c(=O)n2C1`, the z-score was 0.589 (inactive).
Consider `O=C1O[C@H](Cc2ccccc2)[C@@H]2[C@H]3C=CCCC=C3CN2[C@H]1Cc1ccc(O)cc1`, for which the z-score is 0.118 (inactive).
On the same count and under the same terms, in the case of `CN(C)c1ccc(C(O)C2C=CC3C(=O)N(Cc4ccccc4)C(=O)C3N2n2cnnc2)cc1` (centres undefined) it was 1.77 (inactive).
For the molecule `COC(=O)[C@@]1(Cc2ccc(F)cc2)[C@H]2c3cc(C(=O)N(C)C)n(CCc4ccc(O)c(O)c4)c3C[C@H]2CN1C(=O)c1ccccc1`, the z-score is -0.154 (inactive).
On the same count and under the same terms, in the case of `CCCC[C@H]1C[C@@H]1[C@@H]1N(C(C)=O)[C@H](c2cccc(OC)c2)CC12CC2` it was -0.499 (inactive); in that of `CC(=O)OCC1C2CC[C@H]3C(OCc4ccc(F)cc4C(F)(F)F)OC[C@]4(C)[C@H]3C2=C(CN4C(=O)OC(C)(C)C)[C@H](C)C1COC(C)=O` (some centres undefined), 1.14 (inactive).
